Measurements as given in PubChem BioAssay (Tox21).
Records with an inconclusive call do not appear. Calls of active or inactive are those of the source. Calls follow the shape of the dose curve; as a rule, active = well fitted activation curve with a large enough effect in the repeat runs; inconclusive = weak or mixed curves; inactive = flat fitted curve, though single readings scatter.

Assay: A CellTox Green Cytotoxicity Assay to monitor cytotoxicity in HEK293 cells - 24 hour (AID 1224875); also: nearly all actives have a fitted effect of over 45% in size
Conditions: CellTox Green fluorescence; series mostly up to 76.8 µM; activity change: at the top concentration
Source text: National Center for Advancing Translational Sciences [NCATS]
NIH Chemical Genomics Center [NCGC]
U.S. Environmental Protection Agency [EPA]
National Institutes of Environmental Health Sciences [NIEHS]
National Toxicology Program [NTP]
Cell-based models are critical for drug discovery. Determining the natural cytotoxic effects resulting from test compounds is an essential research activity. A CellTox Green Cytotoxicity Assay to monitor cytotoxicity in real time of continues cell culture during 40 hours of the compound treatment was used to screen Tox21 10K library compounds in Hek293 cells. CellTox Green Cytotoxicity Assay is a nonlytic, homogeneous, biofluorescent method to measure cytotoxicity in cell culture after experimental manipulation. The assay system uses a proprietary asymmetric cyanine dye that is excluded from viable cells but preferentially stains the dead cell's DNA. […] Viable cells produce no appreciable increases in fluorescence. Therefore, the fluorescence signal produced by the binding interaction with dead cell DNA is proportional to cytotoxicity.
The mixture of Hek293 cell suspension and reagents were dispensed at 600cells/6 ul/well in 1536-well tissue culture treated black solid bottom plates using a Multidrop dispenser. After the assay plates were incubated at a 37 C/5% CO2 incubator for 5 hours, 23 nL of compounds dissolved in DMSO, positive and negative controls was transferred to the assay plate by a pintool work station. The plates were incubated at 37 C for 40 hours. The fluorescence intensity were measured at 0h, 8h, 16h, 24h, 32h and 40h time points using ViewLux plate reader during compound treatment.
% is scaled to controls: 0 for no effect and ±100 for the full control effect; potency is read from the fitted curve at half-maximal effect.

SMILES	activity change	Potency
CCOC(=O)[C@@](C)(N)Cc1ccc(O)c(O)c1	-0.79% [at 35.3 µM, stronger effect = higher value] (inactive)	
CCCC(=O)OCC(COC(=O)CCC)OC(=O)CCC	3.51% (inactive)	
CCCCCCCOC(=O)c1ccc(O)cc1		inactive
Cc1c(-c2ccc(O)cc2)n(Cc2ccc(OCCN3CCCCCC3)cc2)c2ccc(O)cc12		21.3 µM (active)
CC1CCCCC1	11.2% (inactive)	
CC(=O)c1ccccc1N	-19.2% (inactive)	
CO[C@H]1C=CO[C@@]2(C)Oc3c(C)c(O)c4c(O)c(cc(O)c4c3C2=O)NC(=O)/C(C)=C\C=C/[C@H](C)[C@H](O)[C@@H](C)[C@@H](O)[C@@H](C)[C@H](OC(C)=O)[C@@H]1C	-30.9% (inactive)	
CCCCOC(=O)C(C)CC (stereo not given)	-5.92% (inactive)	
CCCCCCC(C)OC(=O)COc1nc(F)c(Cl)c(N)c1Cl (stereo not given)	17.4% (inactive)	
Oc1ccc(-c2ccc(O)cc2)cc1	-4.64% (inactive)	
CCCCCCCC/C=C/CCCOC(C)=O	5.27% (inactive)	
C1CC(COCC2CO2)CCC1COCC1CO1 (stereo not given)	-0.329% (inactive)	
C=CCCCCCCC=C	-1.01% (inactive)	
CCCCN(C)C	12.9% (inactive)	
CCOC(=O)C1=C(C)NC(C)=C(C(=O)OCC)C1c1ccccc1/C=C/C(=O)OC(C)(C)C	-13.1% [at 35.3 µM, stronger effect = higher value] (inactive)	
CCCCCCCCCCCCCCCCCO	-19.9% [at 15.8 µM, stronger effect = higher value] (inactive)	
O=C1NCCN1CCN1CCC(c2cn(-c3ccc(F)cc3)c3ccc(Cl)cc23)CC1		23.9 µM (active)
CC(NCCC(c1ccccc1)c1ccccc1)c1ccccc1 (stereo not given)		21.3 µM (active)
Clc1nc2ccccc2s1	2.11% (inactive)	
O=Cc1ccc(F)cc1	-1.52% (inactive)	

SMILES	activity change	Potency
C=C/C=C/C=C/CCCCC	1.62% [at 15.8 µM, stronger effect = higher value] (inactive)	
O=C[C@H](O)[C@H](O)[C@H](O)CO	-0.364% (inactive)	
CO[Si](CCC1CCC2OC2C1)(OC)OC (stereo not given)	-9.69% (inactive)	
CC(C)(C)CC(C)(C)c1ccccc1O		39.1 µM (active)
N[C@@H](CSSC[C@H](N)C(=O)O)C(=O)O	7.29% [at 0.29 µM, stronger effect = higher value] (inactive)	
COc1cc(C=C2CCC/C(=C\c3ccc(O)c(OC)c3)C2=O)ccc1O	-0.537% [at 35.3 µM, stronger effect = higher value] (inactive)	
NCCCC(O)(P(=O)(O)O)P(=O)(O)O	1.3% [at 35.3 µM, stronger effect = higher value] (inactive)	
Nc1ncnc2c1ncn2[C@@H]1O[C@H](COP(=O)(O)O)[C@@H](O)[C@H]1O	-7.58% [at 35.3 µM, stronger effect = higher value] (inactive)	
C=CC/C=C/C/C=C/C/C=C/C	15.2% (inactive)	
CCCOc1sc(C(=O)N2CCC(c3cc(CN)ccc3F)CC2)c(C)c1Br		22.5 µM (active)
CC[N+](CC)(CC)Cc1ccccc1	-0.41% (inactive)	
CC(C)(C)c1n[nH]c(=O)n(N)c1=O	-0.262% (inactive)	
CC(=O)OC1CCCCC1	-9.56% (inactive)	
Cc1cc(=O)[nH]c(=O)[nH]1	-3.39% (inactive)	
COc1ccc(-n2nc(CCC(=O)N(C)O)cc2-c2ccc(Cl)cc2)cc1	-10.7% [at 35.3 µM, stronger effect = higher value] (inactive)	
CCC(C)c1cc([N+](=O)[O-])cc([N+](=O)[O-])c1OC(=O)OC(C)C (stereo not given)	1.3% (inactive)	
C[n+]1c2cc(N)ccc2cc2ccc(N)cc21 (tested in a mixture with another compound)		23.9 µM (active)
Cc1oc(-c2ccccc2)nc1CCOc1ccc(C[C@H](Nc2ccccc2C(=O)c2ccccc2)C(=O)O)cc1	13.3% (inactive)	
COC(=O)CC(C)CCC=C(C)C (stereo not given)	-2.43% (inactive)	
C=CC(=C)CC/C=C(\C)CCC=C(C)C	0.574% [at 15.8 µM, stronger effect = higher value] (inactive)	
